Measured values from PubChem BioAssay.
The source made the active and inactive calls. Unless noted, no rule for the calls is given here.

What was measured:
[1] = resazurin metabolic signal in HepG2 cells – cell-based, resazurin fluorescence, 24 h, PK04 Diversity Set, profiling panel (AID 1172); settings: HepG2 viability, higher = more signal; also: test concentration not given here
[2] = budding yeast growth changes without added modifier – OD600, strain BY4716, 24 h, basal condition, primary screen (AID 1173); settings: S. cerevisiae BY4716 growth, OD600, 24 h; higher = more signal, called active from +8 up or from −8 down
[3] = viability profiling in MM1S myeloma cells – cell-based, resazurin fluorescence, basal, 24 h, PK04 Diversity Set, profiling panel (AID 1174); settings: higher = more signal, called active from +8 up or from −8 down;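 also: MM1S multiple myeloma cell line; test concentration not given here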
[4] = target: Dihydroorotate dehydrogenase (quinone), mitochondrial (Plasmodium falciparum (isolate 3D7)) (UniProt Q08210); experiment: inhibition of P. falciparum DHODH – biochemical, C-terminal His tag, absorbance 600 nm, primary screen (AID 1175); settings: PfDHODH enzyme, DCIP absorbance 600 nm; higher = more signal, called active from +8 up or from −8 down;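 also: recombinant parasite enzyme with a five histidine tag at its C terminus; test concentration not given here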
[5] = inhibition of PAO1 biofilm formation – strain PAO1, LB-PBS medium, absorbance 600 nm, primary screen (AID 1176); also: test concentration not given here; settings: P. aeruginosa PAO1 growth/biofilm, A600, 12 h; higher = more signal
[6] = growth modulation of vineyard yeast isolate – strain RM11-1a, OD600, basal, 24 h, primary screen (AID 1177);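 also: cultures grown under basal conditions with no added stressor; test concentration not given here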; settings: S. cerevisiae RM11-1a growth, OD600, 24 h; higher = more signal, called active from +8 up or from −8 down
[7] = growth of efflux-deficient E. coli DRC39 – strain DRC39, OD650, 24 h, E. coli filamentation inducers, primary screen (AID 1178);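 also: growth measured as culture turbidity by optical density at 650 nm; test concentration not given here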; settings: E. coli DRC39 acrAB, higher = more signal, called active from +8 up or from −8 down
[8] = growth of efflux-deficient E. coli DRC39 – strain DRC39, OD650, 48 h, E. coli filamentation inducers, primary screen (AID 1179);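 also: screen aims at cell division blockers that make cells filament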; settings: E. coli DRC39 delta-acrAB growth, higher = more signal, called active from +8 up or from −8 down
[9] = viability profiling in RPMI8226 myeloma cells – cell-based, resazurin fluorescence, basal, 24 h, PK04 Diversity Set, profiling panel (AID 1180); settings: higher = more signal;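 also: RPMI8826 multiple myeloma cell line at 5000 cells per well; test concentration not given here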
[10] = target: E3 ubiquitin-protein ligase XIAP (Homo sapiens) (UniProt P98170); experiment: small molecules binding XIAP protein – biophysical, small-molecule microarray, fluorescence 635 nm, primary screen (AID 1181); settings: higher = more signal;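 also: score merges 667 nm emission and signal to noise over triplicate slides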
Sequence of E3 ubiquitin-protein ligase XIAP (Homo sapiens) (P98170 whole entry, looked up): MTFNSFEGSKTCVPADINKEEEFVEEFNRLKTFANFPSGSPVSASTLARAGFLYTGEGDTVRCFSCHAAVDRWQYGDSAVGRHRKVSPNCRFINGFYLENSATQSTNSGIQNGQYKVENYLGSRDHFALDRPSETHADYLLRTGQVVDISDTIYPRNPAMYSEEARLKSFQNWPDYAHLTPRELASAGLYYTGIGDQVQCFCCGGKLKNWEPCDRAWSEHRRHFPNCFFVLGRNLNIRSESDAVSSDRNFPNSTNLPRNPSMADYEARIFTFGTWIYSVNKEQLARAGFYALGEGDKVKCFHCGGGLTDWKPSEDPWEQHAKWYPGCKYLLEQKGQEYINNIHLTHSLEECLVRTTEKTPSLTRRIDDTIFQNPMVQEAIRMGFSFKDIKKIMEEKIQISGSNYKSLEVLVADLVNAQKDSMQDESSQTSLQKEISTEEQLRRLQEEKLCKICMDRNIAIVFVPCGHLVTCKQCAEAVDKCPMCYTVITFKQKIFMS

Sequence of Dihydroorotate dehydrogenase (quinone), mitochondrial (Plasmodium falciparum (isolate 3D7)) (Q08210 whole entry, looked up): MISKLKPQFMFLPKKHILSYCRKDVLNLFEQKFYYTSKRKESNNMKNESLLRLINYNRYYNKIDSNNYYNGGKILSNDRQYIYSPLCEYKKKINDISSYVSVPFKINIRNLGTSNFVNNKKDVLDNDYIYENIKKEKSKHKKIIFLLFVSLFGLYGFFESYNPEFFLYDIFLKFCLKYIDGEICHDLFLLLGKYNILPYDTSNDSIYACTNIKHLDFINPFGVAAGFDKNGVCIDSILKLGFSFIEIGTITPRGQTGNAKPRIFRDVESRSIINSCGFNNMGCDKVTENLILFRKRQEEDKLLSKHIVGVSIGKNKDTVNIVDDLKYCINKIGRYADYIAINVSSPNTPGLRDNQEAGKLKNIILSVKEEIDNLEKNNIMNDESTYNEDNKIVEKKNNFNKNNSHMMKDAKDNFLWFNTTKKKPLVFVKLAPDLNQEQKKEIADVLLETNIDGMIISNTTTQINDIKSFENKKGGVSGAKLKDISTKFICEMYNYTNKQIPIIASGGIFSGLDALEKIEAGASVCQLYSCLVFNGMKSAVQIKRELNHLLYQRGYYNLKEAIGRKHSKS

| Structure (SMILES) | z-score [1] | z-score [2] | z-score [3] | composite z-score [4] | z-score [5] | z-score [6] | z-score [7] | z-score [8] | z-score [9] | composite z-score [10] |
| --- | --- | --- | --- | --- | --- | --- | --- | --- | --- | --- |
| O=C1N(CCS(=O)(=O)c2ccccc2)Cc2ccccc2[C@H]2OC(c3ccc(OCCCO)cc3)=N[C@@]12CCS(=O)(=O)c1ccccc1 | 0.759 | 1.83 (inactive) | 0.935 (inactive) | -0.796 (inactive) | 0.0533 (inactive) | 3.07 (inactive) | 1.69 (inactive) | 1.09 (inactive) | -0.124 | -0.15 |
| COCCOC(=O)N1C(=O)[C@@]2(c3cc(C#CCCO)ccc31)[C@H](C(=O)NC[C@H](O)c1ccccc1)[C@H]1C(=O)O[C@H](c3ccccc3)[C@H](c3ccccc3)N1[C@@H]2c1ccc(O)cc1 | 0.816 | 0.562 (inactive) | 0.858 (inactive) | 1.34 (inactive) | 0.29 (inactive) | 1.36 (inactive) | 1.01 (inactive) | 0.887 (inactive) | 1.04 | -0.0126 |
| Cc1cc(C)cc(N2C(=O)CS(=O)(=O)C2c2cccc([N+](=O)[O-])c2)c1 (stereo not given) | -0.0507 | -0.658 (inactive) | -0.208 (inactive) | -2.1 (inactive) | -0.407 (inactive) | -0.438 (inactive) | 0.899 (inactive) | 1.04 (inactive) | -0.194 | -0.22 |
| O=C1[C@]2(CO)C=C(Br)[C@@H](C[C@@H]2c2ccccc2)[C@@]12CO2 | 1.09 | -4.57 (inactive) | -0.0768 (inactive) | -0.172 (inactive) | -0.884 (inactive) | 0.184 (inactive) | 0.613 (inactive) | 0.585 (inactive) | -0.333 | -0.102 |
| COc1cc2c(cc1OC)CN(C(=O)[C@@H]1[C@H]3C(=O)O[C@H](c4ccccc4)[C@H](c4ccccc4)N3[C@H](c3ccccc3OCCO)[C@@]13C(=O)Nc1ccc(C#CCNC(N)=O)cc13)CC2 | 0.0227 | 0.74 (inactive) | -0.148 (inactive) | -0.839 (inactive) | 2.93 (inactive) | 3 (inactive) | 1.13 (inactive) | 1.31 (inactive) | 0.088 | 0.153 |
| CCOC(=O)C[C@H]1[C@H](OC(=O)c2ccc(-c3ccccc3)cc2)[C@@H](NC(=O)Cc2ccc(OC)cc2)c2cc(OCCCO)ccc2N1C(=O)c1ccc2ccccc2n1 | -0.458 | -0.533 (inactive) | -0.607 (inactive) | -0.236 (inactive) | 0.055 (inactive) | -0.586 (inactive) | -0.536 (inactive) | -0.485 (inactive) | -0.893 | 0.091 |
| Cc1ccc(S[C@]2(C(=O)NC3CC3)CC(=O)N(Cc3ccccc3)[C@@H]2c2ccc(CO)cc2)cc1 | -0.177 | -1.71 (inactive) | 0.262 (inactive) | -0.867 (inactive) | 0.196 (inactive) | -0.5 (inactive) | 0.354 (inactive) | -0.255 (inactive) | 0.35 | 0.0424 |
| CC(C)C(=C=CC[C@@H](O)c1ccccc1OCCO)C[C@@H](O)c1ccccn1 | -0.347 | -1.09 (inactive) | 0.0716 (inactive) | -9.29 (active) | 0.142 (inactive) | -0.435 (inactive) | -0.749 (inactive) | -0.628 (inactive) | 0.221 | 0.0709 |
| CC(C)N1C(=O)c2ccccc2[C@@H](C(=O)NCCCN(C)C)[C@@H]1c1ccc(CO)cc1 | -0.456 | -0.725 (inactive) | -0.0365 (inactive) | 0.465 (inactive) | -0.273 (inactive) | 0.625 (inactive) | -0.315 (inactive) | -0.621 (inactive) | 0.764 | 0.013 |
| N#Cc1ccc(NN2C(C(O)c3cccs3)C=CC3C(=O)N(c4ccccc4)C(=O)C32)cc1 (stereo not given) | -0.375 | -1.97 (inactive) | 0.0171 (inactive) | -1.41 (inactive) | 1.08 (inactive) | -1.59 (inactive) | 0.766 (inactive) | 1.36 (inactive) | 0.131 | -0.126 |
| CC(C)(C)OC(=O)CC[C@@]1(C(=O)NCCN2CCOCC2)N=C(c2ccc(OCCCO)cc2)O[C@@H]1c1ccccc1 | -0.781 | -0.712 (inactive) | 0.596 (inactive) | -0.317 (inactive) | -0.347 (inactive) | 0.572 (inactive) | 1.15 (inactive) | 1.32 (inactive) | 0.641 | 0.228 |
| CCOC(=O)C1=CC[C@@H](c2ccccc2Cl)N(S(=O)(=O)c2ccc(C)cc2)C1 | -0.358 | -1.65 (inactive) | 0.0161 (inactive) | -0.978 (inactive) | -0.308 (inactive) | -0.24 (inactive) | -0.203 (inactive) | 1.03 (inactive) | -1.37 | -0.0115 |
| COC(=O)c1ccc(OC)c(/C=C\CC(OC(C)=O)c2ccccc2)c1 (stereo not given) | 0.0209 | -1.17 (inactive) | -0.345 (inactive) | -3.79 (inactive) | -0.351 (inactive) | -0.639 (inactive) | 0.0847 (inactive) | -0.396 (inactive) | -1.1 | 0.0131 |
| C=C[C@@H](COC(C)=O)N(Cc1ccccc1[N+](=O)[O-])S(=O)(=O)c1ccc(Br)cc1 | -0.798 | -2.24 (inactive) | -0.504 (inactive) | -2.79 (inactive) | -0.0963 (inactive) | -2.34 (inactive) | 1.47 (inactive) | 0.911 (inactive) | 0.0192 | 0.183 |
| O=C1C[C@@](C(=O)NC2CC2)(c2ccc([N+](=O)[O-])cc2)[C@@H](c2ccc(CO)cc2)N1CC12CC3CC(CC(C3)C1)C2 | -0.494 | -0.369 (inactive) | -2.23 (inactive) | 0.117 (inactive) | -0.273 (inactive) | 0.0982 (inactive) | -0.284 (inactive) | 0.466 (inactive) | -3.25 | 0.0975 |
| COCCOC(=O)N1C(=O)[C@@]2(c3cc(C#CCC(C(=O)OC)C(=O)OC)ccc31)[C@H](c1ccc(O)cc1)N1[C@H](c3ccccc3)[C@H](c3ccccc3)OC(=O)[C@H]1[C@@H]2C(N)=O | -0.2 | -0.235 (inactive) | -0.0347 (inactive) | -0.181 (inactive) | 1.28 (inactive) | 0.332 (inactive) | -0.319 (inactive) | -0.586 (inactive) | -0.777 | 0.098 |
| COC(=O)[C@@]1(Cc2ccccc2)[C@H]2c3cc(C(=O)N(C)C)n(Cc4cc(C)n(C)n4)c3C[C@H]2CN1C(=O)c1ccccc1 | -1.03 | 0.289 (inactive) | -0.99 (inactive) | -0.857 (inactive) | 0.687 (inactive) | -0.211 (inactive) | -1.12 (inactive) | -0.944 (inactive) | -0.566 | 0.0737 |
| CN(C)CCCCCCNC(=O)[C@H]1C[C@H]2C(=O)N[C@@H](CCCCN)C(=O)N2[C@H]1c1ccc(O)cc1 | -0.807 | 0.293 (inactive) | -0.249 (inactive) | 1.31 (inactive) | 0.808 (inactive) | 0.0384 (inactive) | -0.108 (inactive) | 0.267 (inactive) | 0.263 | 2.64 |
| COCCOC(=O)N1C(=O)[C@@]2(c3cc(C#CCCO)ccc31)[C@H](c1ccc(O)cc1)N1[C@H](c3ccccc3)[C@H](c3ccccc3)OC(=O)[C@H]1[C@@H]2C(N)=O | -0.231 | 0.0254 (inactive) | -0.644 (inactive) | -0.294 (inactive) | 0.911 (inactive) | 0.565 (inactive) | 0.145 (inactive) | 0.138 (inactive) | -1.08 | -0.0272 |
| COCCOC(=O)N1C(=O)[C@@]2(c3cc(C#CC4(O)CCCCCC4)ccc31)[C@H](C(=O)N1CCCCCCC1)[C@H]1C(=O)O[C@H](c3ccccc3)[C@H](c3ccccc3)N1[C@@H]2c1ccccc1OCCO | -0.449 | 0.71 (inactive) | -0.297 (inactive) | 0.969 (inactive) | 1.07 (inactive) | 2.36 (inactive) | -1.49 (inactive) | -1.16 (inactive) | -0.432 | 0.026 |
| C=CCNC(=O)[C@@H]1[C@H]2C(=O)O[C@H](c3ccccc3)[C@H](c3ccccc3)N2[C@H](c2ccccc2OCCO)[C@@]12C(=O)Nc1ccc(C#CC3=CCCCC3)cc12 | -1.55 | 0.556 (inactive) | -2.61 (inactive) | 0.496 (inactive) | 1.55 (inactive) | 1.78 (inactive) | -0.125 (inactive) | -0.353 (inactive) | -5 | 0.0593 |
| COCCOC(=O)N1C(=O)[C@@]2(c3cc(C#CCC(C(=O)OC)C(=O)OC)ccc31)[C@H](c1ccccc1OCCO)N1[C@H](c3ccccc3)[C@H](c3ccccc3)OC(=O)[C@H]1[C@@H]2C(N)=O | -0.592 | 0.9 (inactive) | -9.3 (active) | 0.47 (inactive) | 0.774 (inactive) | 1.97 (inactive) | 0.116 (inactive) | 0.857 (inactive) | -7.24 | -0.0874 |
| CC(=O)NCCCC[C@@H]1NC(=O)[C@@H]2C[C@H](C(=O)NCCCCCCNC(=O)CS)[C@H](c3ccc(O)cc3)N2C1=O | 0.107 | -0.688 (inactive) | -0.568 (inactive) | -0.344 (inactive) | -0.434 (inactive) | 0.208 (inactive) | -0.356 (inactive) | -0.214 (inactive) | -0.763 | -0.0773 |
| CC(=O)NCCCC[C@@H]1NC(=O)[C@H]2C[C@@H](C(=O)NCCCCCC[N+](C)(C)C)[C@@H](c3cccc(OCCO)c3)N2C1=O | 1.04 | -0.458 (inactive) | 0.56 (inactive) | -1.75 (inactive) | 3.45 (inactive) | -0.718 (inactive) | -0.47 (inactive) | -0.711 (inactive) | 0.0647 | 0.0871 |
